{
  "source": "PubChem BioAssay (NCI)",
  "note": "The panel holds about 79,000 compounds, 15% with a hit somewhere; the sample as a whole holds those more often. Active and inactive are the calls of the source. Rule as the data show it: active = growth inhibition above about 70%; inactive = the rest.",
  "data": [
    {"assay": "NCI Yeast Anticancer Drug Screen. Data for the wt2 strain (AID 169);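 also: 0% = growth of vehicle-treated yeast cultures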", "details": "S. cerevisiae wt2 strain growth inhibition; at 33.0 µM; hits give high values", "how_it_was_run": "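Growth of compound-treated yeast is measured and expressed as inhibition relative to vehicle-only controls.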", "values": [
      {"compound": "CCC/C(Cl)=N\\OC(=O)Nc1cccc(C(F)(F)F)c1", "growth inhibition": "83% (active)"},
      {"compound": "[O-][n+]1c2ccc(O)cc2nc2ccc(Cl)cc21", "growth inhibition": "46% (inactive)"},
      {"compound": "Clc1ccccc1C1OC1c1ccccc1Cl", "note": "(centres undefined)", "growth inhibition": "-46% (inactive)"},
      {"compound": "c1ccc2c(c1)c1ncccc1c1nccnc21", "growth inhibition": "19% (inactive)"},
      {"compound": "CC(=O)Nc1ccc2c(c1)C(=Nc1ccc(C(=O)O)cc1)c1ccccc1-2", "growth inhibition": "9% (inactive)"},
      {"compound": "COc1ccc(OC)c2cc3ccccc3cc12", "growth inhibition": "-8% (inactive)"},
      {"compound": "COc1cc(C2c3cc4c(cc3OC(NNc3ccccc3)C2C)OCO4)cc(OC)c1OC", "note": "(centres undefined)", "growth inhibition": "96% (active)"},
      {"compound": "O=C1c2cc([N+](=O)[O-])ccc2-c2cccc(F)c21", "growth inhibition": "17% (inactive)"},
      {"compound": "CCCCCCCCCCCC(=O)N(C)C", "growth inhibition": "29% (inactive)"},
      {"compound": "CCCCCCCCCCCC1=C(O)C(=O)C=C(O)C1=O", "growth inhibition": "96% (active)"},
      {"compound": "Cc1ccc(CSC(N)=Nc2ccccc2)cc1C", "growth inhibition": "-5% (inactive)"},
      {"compound": "CCCCCCCCCCC1CCC(=O)O1", "note": "(centres undefined)", "growth inhibition": "4% (inactive)"},
      {"compound": "O=[N+]([O-])c1cc(CCl)ccc1CCl", "growth inhibition": "96% (active)"},
      {"compound": "Nc1ccc2c(c1)C(=O)c1cccc(N)c1C2=O", "growth inhibition": "56% (inactive)"},
      {"compound": "CCCCCCCCCCNC(=O)OCC", "growth inhibition": "38% (inactive)"},
      {"compound": "CC1=C(C)Cc2c(O)ccc(O)c2C1", "growth inhibition": "3% (inactive)"},
      {"compound": "COc1ccc2c(c1)C(=O)c1ccccc1C2", "growth inhibition": "7% (inactive)"},
      {"compound": "CCC(=O)OCCn1c2nc(=O)[nH]c(=O)c-2nc2cc(C)c(C)cc21", "growth inhibition": "85% (active)"},
      {"compound": "O=C(OCCN1CCCCCC1)C(c1ccsc1)C1CCCCC1", "note": "(centres undefined)", "growth inhibition": "39% (inactive)"},
      {"compound": "Oc1c(Br)cc(Br)cc1C1CCCCC1", "growth inhibition": "91% (active)"},
      {"compound": "CC1(C)[C@@H]2CC[C@]1(C)[C@H](OC(=O)CSC#N)C2", "growth inhibition": "89% (active)"},
      {"compound": "S=C(N/N=C(/c1ccccc1)c1ccccn1)N1CCCCCC1", "growth inhibition": "10% (inactive)"},
      {"compound": "Cc1ccc2[nH]c3c(C)c4cc[n+](C)cc4c(C)c3c2c1", "growth inhibition": "49% (inactive)"},
      {"compound": "CNC(=O)OCc1c(COC(=O)NC)c(-c2ccc(-c3ccccc3)cc2)n(C)c1C", "growth inhibition": "-27% (inactive)"},
      {"compound": "COc1ccccc1/C=C1\\Sc2scc(-c3cccc([N+](=O)[O-])c3)[n+]2C1=O", "growth inhibition": "98% (active)"},
      {"compound": "O=[N+]([O-])c1ccc2c(c1)C(N1CCN(CCO)CC1)Cc1ccc(F)cc1S2", "note": "(centres undefined)", "growth inhibition": "-3% (inactive)"},
      {"compound": "Cc1ccc(CCC2=CCCc3c2ccc2ccccc32)cc1", "growth inhibition": "-8% (inactive)"},
      {"compound": "O=[N+]([O-])c1cccc2nccc(NCCCO)c12", "growth inhibition": "-22% (inactive)"},
      {"compound": "Cc1ccc(-n2cc(-c3ccc(Cl)cc3)c(C#N)c2N)cc1", "growth inhibition": "3% (inactive)"},
      {"compound": "Cc1ccc(S/N=C\\c2ccccc2O)cc1", "growth inhibition": "0% (inactive)"},
      {"compound": "O=C(O)C1OC1(c1cccc(Cl)c1)c1ccccc1Cl", "note": "(centres undefined)", "growth inhibition": "26% (inactive)"},
      {"compound": "NC(=S)N/N=C\\c1nccc2ccccc12", "growth inhibition": "97% (active)"},
      {"compound": "Clc1cccc(C(Nc2nncs2)Nc2nncs2)c1Cl", "growth inhibition": "19% (inactive)"},
      {"compound": "O=C(OCC=C1CCCC1)c1cc([N+](=O)[O-])cc([N+](=O)[O-])c1", "growth inhibition": "97% (active)"},
      {"compound": "O=C(Nc1ccccc1)C(=O)C(C(=O)c1ccccc1)C(c1ccccc1)c1ccccc1", "note": "(centres undefined)", "growth inhibition": "12% (inactive)"},
      {"compound": "N#CN1C2CCC1CC(=O)C2", "growth inhibition": "-22% (inactive)"},
      {"compound": "COc1ccccc1C(=O)OCC1CCCN2CCCCC12", "note": "(centres undefined)", "growth inhibition": "96% (active)"},
      {"compound": "CCNc1nnc(CSc2nc(-c3ccccc3)c(-c3ccccc3)[nH]2)s1", "growth inhibition": "92% (active)"},
      {"compound": "O=C1c2ccccc2-c2n[nH]c3cccc1c23", "growth inhibition": "41% (inactive)"}
    ]}
  ]
}
